From PubChem BioAssay
ELG1 genotoxic: qHTS screen for small molecules that induce genotoxicity in human embryonic kidney (HEK293T) cells expressing luciferase-tagged ELG1; HEK293T ELG1-luciferase reporter, luminescence, 16 h; Potency, µM (doses to about 46 µM), for inactives: at the highest dose activity change, positive = activation, usual class: activators; 330,000 compounds, 1.3% hits; AID 504466, 2011; further: % of control where 0% means no effect; nearly all actives have a fitted effect of over 60% in size
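16 hr compound incubation (37 °C, 5% CO2) of HEK293T cells carrying luciferase-tagged ELG1; luciferase then measured by ONE-Glo luminescence after 30 min at RT.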
NPC1 promoter act: qHTS Assay for NPC1 Promoter Activators; Huh7 NPC1 promoter luciferase reporter, 24 h; Potency, µM (highest dose often 9.22 µM), for the others: at the top dose activation, most hits filed as activators; 320,000 compounds, 2.4% hits; further: % of control where 0% means no effect; nearly all actives have a fitted effect of over 60% in size
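In 1536-well qHTS, Huh7 cells harboring an NPC1 promoter–luciferase construct received compound for 24 h; activation was quantified by luminescence following luciferase reagent addition.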
FLuc modulator: qHTS profiling assay for firefly luciferase inhibitor/activator using purifed enzyme and Km concentrations of substrates (counterscreen for miR-21 project). Luciferin 4-monooxygenase (Photinus pyralis), P08659. 360,000 compounds, 6.9% hits. AID 588342, 2011. purified FLuc, Km substrates, luminescence inhibition. Potency, µM (titrated, usually from 57.5 µM), inactives show top-dose activity change, negative = inhibition, hits mostly inhibitors;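 further: plate controls were vehicle for no effect and reference inhibitor for full effect; nearly all actives have a fitted effect of over 55% in size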
Target sequence (P08659 whole entry, looked up): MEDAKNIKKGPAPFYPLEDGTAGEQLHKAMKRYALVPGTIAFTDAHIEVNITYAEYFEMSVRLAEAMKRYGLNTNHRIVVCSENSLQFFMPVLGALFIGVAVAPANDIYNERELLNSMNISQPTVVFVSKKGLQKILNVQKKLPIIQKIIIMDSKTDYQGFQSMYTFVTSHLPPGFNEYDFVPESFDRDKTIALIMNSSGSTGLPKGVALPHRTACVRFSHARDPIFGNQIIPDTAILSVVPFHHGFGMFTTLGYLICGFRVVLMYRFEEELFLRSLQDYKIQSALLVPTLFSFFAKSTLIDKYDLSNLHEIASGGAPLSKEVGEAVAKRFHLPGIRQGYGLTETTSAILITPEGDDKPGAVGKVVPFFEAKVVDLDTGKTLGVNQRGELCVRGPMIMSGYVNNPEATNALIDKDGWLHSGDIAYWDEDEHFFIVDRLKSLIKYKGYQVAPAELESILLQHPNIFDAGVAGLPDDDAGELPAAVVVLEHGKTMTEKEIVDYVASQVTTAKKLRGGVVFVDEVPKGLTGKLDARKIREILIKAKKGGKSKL
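Purified P. pyralis luciferase (10nM final) with 10uM D-luciferin and 10uM ATP (Km levels) in 50mM Tris acetate pH 7.5, 10mM Mg acetate, 0.01% Tween-20, 0.05% BSA; qHTS 6-point titration, ~60 µM downward; luminescence read.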
Rab9 promoter act: qHTS Assay for Rab9 Promoter Activators | Potency, µM (series often up to 9.22 µM), for the others: at the highest dose activation, negative = inhibition, usual class: activators | AID 485297, 2010 | Huh7 Rab9 promoter-luciferase reporter, luminescence, 24 h | 320,000 compounds, 2.8% hits; further: % of control where 0% means no effect; nearly all actives have a fitted effect of over 60% in size
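Promoter activation is measured as luciferase luminescence in Huh7 cells stably transfected with a Rab9 promoter–luciferase construct, following 24 h compound exposure at 37 °C and 10 min reagent incubation at ambient temperature.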
SMN2 splice enh: qHTS Assay for Enhancers of SMN2 Splice Variant Expression. 210,000 compounds, 2.8% hits. HEK293 SMN2-luciferase splicing reporter, luminescence, 30-36 h. Potency, µM (series often up to 46.1 µM), without a hit: at the top dose activity change, positive = activation, hits mostly activators; further: % of control where 0% means no effect; nearly all actives have a fitted effect of over 55% in size
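HEK293 cells carry an SMN2 […]–luciferase reporter in which exon 7 inclusion puts luciferase in frame. Cells were plated 10-12 h before compound addition, then incubated 30-36 h at 37C. ONE-Glo luminescence was read; sodium butyrate at 4.5 mM final served as control.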
KinaseGlo FLuc: Counterscreen for Luciferase (Kinase-Glo TM) Inhibition; Luciferin 4-monooxygenase (Photuris pensylvanica), Q27757; Kinase-Glo luciferase, ATP luminescence, 8 min; Potency, µM (highest dose often 38.3 µM), without a hit: at the highest dose activity change, negative = inhibition, usual class: inhibitors; 200,000 compounds, 0.28% hits; AID 1379, 2008; further: on the % scale 0 is the no-effect control and ±100 the full control effect; nearly all actives have a fitted effect of over 60% in size
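Recombinant Kinase-Glo luciferase, 10 uM ATP (linear range), luciferin; imidazole pH 7.2 / KCl / MgCl2 / Tween / BSA buffer; 8 min RT; luminescence.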
* marks the source's active call; other numbers are inactive results; [ ] = remark or other dose. Compounds with a hit are over-represented: about 7.5% of the library has one in this group of screens. The call rests on the fitted dose curve; in most records, active means well fitted curve in the direction sought with a large enough effect; inconclusive means small, poorly fitted or top-dose-only effect, or another doubt; inactive means no such curve, though single readings can be large; an effect the other way counts as inactive or inconclusive. Potency means the concentration at half of the fitted maximal effect.

What do the screens show for `CCN(Cc1ccccc1)C(=O)Cn1c(=O)n(-c2cccc(C)c2)c(=O)c2c1c1cc(C)ccc1n2C`?
FLuc modulator: 0%

Results for COc1ccc(OC)c(NC(=O)CSCC(=O)O)c1 ?
ELG1 genotoxic: 3%; NPC1 promoter act: -1%; FLuc modulator: 0%; Rab9 promoter act: 4%; SMN2 splice enh: 19%; KinaseGlo FLuc: 3%

How did CCn1c(-c2ccccc2)csc1=Nc1ccc(O)cc1 do in these assays?
ELG1 genotoxic: inconclusive; NPC1 promoter act: 2.8µM*; FLuc modulator: 8.5µM*; Rab9 promoter act: 2.2µM*; SMN2 splice enh: inconclusive; KinaseGlo FLuc: -2%

Results for COc1ccc(CCNC(=O)CCCn2c(=O)c3ccccc3n(Cc3cccc(Cl)c3)c2=O)cc1OC ?
FLuc modulator: 1%; SMN2 splice enh: -1%

Results for Cc1nnc(SCc2nnc(-c3ccccc3Br)o2)n1-c1ccccc1 ?
ELG1 genotoxic: 1%; NPC1 promoter act: -1%; FLuc modulator: -14%; Rab9 promoter act: -1%; SMN2 splice enh: -11%; KinaseGlo FLuc: 0%

How did Nc1nc(-c2ccc3c(c2)OCCO3)cs1 do in these assays?
ELG1 genotoxic: 21µM*; NPC1 promoter act: 3.5µM*; FLuc modulator: 9.5µM*; Rab9 promoter act: 3.5µM*; SMN2 splice enh: 16µM*; KinaseGlo FLuc: -2%

What do the screens show for `COCC(=O)Nc1ccc(C(C)C)cc1`?
ELG1 genotoxic: inconclusive; NPC1 promoter act: 27%; FLuc modulator: 24µM*; Rab9 promoter act: 26%; SMN2 splice enh: inconclusive; KinaseGlo FLuc: -7%

What do the screens show for `CC(=O)c1sc(N/N=C/c2cccc(O)c2)nc1C`?
ELG1 genotoxic: inconclusive; NPC1 promoter act: 10%; FLuc modulator: 9.5µM*; Rab9 promoter act: inconclusive

Results for CCn1c(CCc2ccccc2)nc2ccccc21 ?
ELG1 genotoxic: 4%; NPC1 promoter act: 15%; FLuc modulator: 17µM*; Rab9 promoter act: 15%

Results for O=C(Nc1ccc(F)c(Cl)c1)c1cccnc1 ?
ELG1 genotoxic: 10%; NPC1 promoter act: 7%; FLuc modulator: 2%; Rab9 promoter act: 8%

What do the screens show for `CCOC(=O)N/N=C/c1cn(CCCOc2ccc(C)cc2)c2ccccc12`?
ELG1 genotoxic: -1%; NPC1 promoter act: 1.8µM*; FLuc modulator: -3%; Rab9 promoter act: inconclusive; SMN2 splice enh: -70%; KinaseGlo FLuc: -2%

How did COc1cc(/C=N\NC(=O)c2cccnc2)ccc1OC(=O)c1ccccc1Cl do in these assays?
ELG1 genotoxic: 14%; NPC1 promoter act: -1%; FLuc modulator: 11µM*; Rab9 promoter act: 3%

What do the screens show for `O=C(Nc1ccc(Br)cn1)c1ccc(Br)s1`?
ELG1 genotoxic: inconclusive; NPC1 promoter act: inconclusive; FLuc modulator: 4.3µM*; Rab9 promoter act: 0.79µM*

How did O=C(COc1ccc(Br)cc1)Nc1ccc(Cc2ccncc2)cc1 do in these assays?
ELG1 genotoxic: -3%; NPC1 promoter act: -4%; FLuc modulator: -16%; Rab9 promoter act: -9%; SMN2 splice enh: -13%; KinaseGlo FLuc: 2%

Results for COC(=O)c1sc(-c2ccc(C(C)(C)C)cc2)cc1NC(=O)c1ccccc1C(=O)O ?
ELG1 genotoxic: 18%; NPC1 promoter act: 15%; FLuc modulator: 11µM*; Rab9 promoter act: 22%

What do the screens show for `CC(C)/C=N/NC(=O)c1cccc(N2CCCC2=O)c1`?
ELG1 genotoxic: 7%; NPC1 promoter act: -7%; FLuc modulator: 0%; Rab9 promoter act: -5%; SMN2 splice enh: 6%; KinaseGlo FLuc: 2%

How did CCCCS(=N)(=O)CC[C@H](N)C(=O)O (stereo partly specified) do in these assays?
NPC1 promoter act: 5%[46.1 µM]; Rab9 promoter act: 4%[46.1 µM]; SMN2 splice enh: 9%; KinaseGlo FLuc: -5%

What do the screens show for `COc1ccc(C(=O)Cc2ccc(F)cc2)c(OC)c1`?
ELG1 genotoxic: inconclusive; NPC1 promoter act: inconclusive; FLuc modulator: 17µM*; Rab9 promoter act: inconclusive; SMN2 splice enh: inconclusive; KinaseGlo FLuc: -8%

How did COc1cc(SC)ccc1C(=O)Nc1ccc(C)cc1C do in these assays?
ELG1 genotoxic: inconclusive; NPC1 promoter act: 2.5µM*; FLuc modulator: 2.7µM*; Rab9 promoter act: 3.5µM*; SMN2 splice enh: 13µM*; KinaseGlo FLuc: -7%

Results for CCN1C/C(=C/c2ccc(OC)c(O)c2)C(=O)/C(=C/c2ccc(OC)c(O)c2)C1 ?
ELG1 genotoxic: -21%; NPC1 promoter act: -45%; FLuc modulator: 4%; Rab9 promoter act: -44%; SMN2 splice enh: -105%; KinaseGlo FLuc: -1%

Results for O=C(/C(=N\Nc1ccc(Br)cc1)Sc1nnnn1-c1ccccc1)c1ccccc1 ?
ELG1 genotoxic: -5%; NPC1 promoter act: -2%; FLuc modulator: 0%; Rab9 promoter act: -10%; SMN2 splice enh: 14%; KinaseGlo FLuc: 0%

Results for O=C(N/N=C/C=C/c1ccccc1[N+](=O)[O-])c1cccs1 ?
ELG1 genotoxic: 3%; NPC1 promoter act: 7%; FLuc modulator: inconclusive; Rab9 promoter act: 19%; SMN2 splice enh: 9%; KinaseGlo FLuc: -1%

How did CC(C)(C)c1ccc(-c2nc(C#N)c(NCc3ccncc3)o2)cc1 do in these assays?
ELG1 genotoxic: inconclusive; NPC1 promoter act: 16%; FLuc modulator: 6µM*; Rab9 promoter act: inconclusive

How did CCC(C)(C)c1ccc2c(c1)C(=O)c1ccccc1C2=O do in these assays?
ELG1 genotoxic: inconclusive; NPC1 promoter act: 1.6µM*; FLuc modulator: 1.7µM*; Rab9 promoter act: 2.8µM*; SMN2 splice enh: inconclusive; KinaseGlo FLuc: -12%

Results for CCC(=O)N1CCc2cc(S(=O)(=O)NC(Cc3ccccc3)C(=O)Nc3ccc(Cl)cc3)ccc21 (stereo unspecified) ?
FLuc modulator: 5%; SMN2 splice enh: -6%

What do the screens show for `CCC(O)c1nc2ccccc2n1Cc1cc(C)ccc1C` (stereo unspecified)?
FLuc modulator: -1%; SMN2 splice enh: -3%

What do the screens show for `O=C(Nc1ccc(-c2csc(-c3ccccc3)n2)cc1)c1ccccc1`?
ELG1 genotoxic: 3%; NPC1 promoter act: -5%; FLuc modulator: 0%; Rab9 promoter act: -2%; SMN2 splice enh: -6%; KinaseGlo FLuc: -1%
